Screening data (PubChem)
KB-V1 cytotox – kills drug-selected multidrug resistant KB-V1 cells; KB-V1 MDR cells viability, CellTiter-Glo, 72 h; Potency, µM (highest dose often 46.1 µM), hits mostly cytotoxic; 3.4% of 400,000 active; further: nearly all actives have a fitted effect of over 60% in size
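qHTS viability screen in drug-selected KB-V1 MDR cells: 72 h compound treatment at 37 degrees C, ATP luminescence end point.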
TDP1 cell noCPT – qHTS for Inhibitors of human tyrosyl-DNA phosphodiesterase 1 (TDP1): qHTS in cells in absence of CPT. AID 686978, 2013. Potency, µM (highest dose often 46.2 µM), inactives show at the highest dose activity change, negative = growth inhibition, hits mostly inhibitors. DT40 Tdp1-/- hTDP1 cells, no CPT, ATP luminescence, 48 h. 15% of 420,000 active; further: nearly all actives have a fitted effect of over 55% in size
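Compound effects on proliferation are scored in DT40 Tdp1-/-;hTDP1 cells in the absence of CPT. ATP levels (CellTiter-Glo luminescence) are recorded after a ≥48 hr, 37 °C incubation.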
KB-3-1 cytotox – KB-3-1 parental cell cytotoxicity. KB-3-1 viability, CellTiter-Glo ATP luminescence, 72 h. Potency, µM (top dose mostly 46.1 µM), most hits filed as cytotoxic. 1.4% of 400,000 active. AID 1347075; further: nearly all actives have a fitted effect of over 60% in size
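Multi-concentration cytotoxicity screen in KB-3-1 cells grown in DMEM lacking phenol red with 10% FBS. After 72 h at 37 °C with compound, ATP-dependent luminescence was recorded.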
HT1080 IDH1KD tx – HT-1080 IDH1 knockdown cell toxicity (counter line); HT-1080 IDH1 knockdown viability, ATP luminescence, 48 h; Potency, µM (top dose mostly 46.1 µM), for inactives: at the top dose activity, negative = toxicity, hits mostly cytotoxic; 2% of 360,000 active;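 further: 0% = DMSO wells and -100% = cell-free medium wells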
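IDH1KD HT-1080 cells, 750/well, RPMI + 5% FBS; compound pinned after 2 h settling; 48 h, 37 °C; CellTiter-Glo luminescence; % activity normalised to DMSO and no-cell wells; curves fitted, classed by r2 and efficacy.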
DT40 TDP1 CPT – DT40-hTDP1 cell growth loss with CPT | chicken DT40 Tdp1-/-;hTDP1 cells + 20 nM CPT, ATP luminescence, 48 h | Potency, µM (top dose mostly 46.2 µM), for the others: top-dose activity change, negative = growth inhibition, hits mostly inhibitors | 12% of 420,000 active; further: nearly all actives have a fitted effect of over 55% in size
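Chicken DT40 Tdp1-/- cells stably complemented with human TDP1 were seeded at 400 cells/well in medium containing 20 nM camptothecin, exposed to pin-transferred compounds, and grown at 37 °C for at least 48 hr. Viability was read as ATP luminescence.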
HT1080-NT tox – kills 2HG-producing HT-1080-NT fibrosarcoma cells; HT-1080-NT fibrosarcoma viability, CellTiter-Glo ATP luminescence, 48 h; Potency, µM (series often up to 46.1 µM), for the others: at the top dose activity, negative = less viability, usual class: cytotoxic; 1.6% of 360,000 active; AID 686970;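 further: NT is the 2HG producing partner of a matched IDH1 knockdown line; 0% = DMSO-treated cells and -100% = media-only wells without cells; nearly all actives have a fitted effect of over 55% in size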
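HT-1080-NT; 750 cells/well; 5% FBS RPMI; 48 h compound, 37 degrees C; CellTiter-Glo luminescence; curve fitting and curve-class assignment.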
An asterisk follows results filed as active; i = inactive; ? = inconclusive; . = no result given; [ ] = another dose, or the depositor's remark. In the library only some 19% were active in any assay of this set; here they are far more common. The call rests on the fitted dose curve; in most records, active means well fitted curve in the direction sought with a large enough effect; inconclusive means small, poorly fitted or top-dose-only effect, or another doubt; inactive means no such curve, though single readings can be large; an effect the other way counts as inactive or inconclusive. Unless noted, on the % scale 0 is the no-effect control and ±100 the full control effect; potency means the concentration at half of the fitted maximal effect.

SMILES	KB-V1 cytotox	TDP1 cell noCPT	KB-3-1 cytotox	HT1080 IDH1KD tx	DT40 TDP1 CPT	HT1080-NT tox
CC(=NNC(=O)c1ccncc1)c1ccc2ccccc2c1O	?	4.6µM*	?	5.8µM*	4.1µM*	?
O=S(=O)(c1ccccc1)N1CCC(n2cnc3ccccc32)CC1	?	-17%	i	-1%	7%	6%
COCCNC(=O)C1CCCN(Cc2ccccc2)CC1 (configuration not stated)	?	1%	?	?	-22%	16%
COc1cnc(-c2ccccn2)nc1N(C)c1ccccc1	?	0.41µM*	?	?	0.52µM*	?
N#Cc1ccsc1NC(=O)CN(Cc1ccccc1)Cc1ccccc1	10µM*	15µM*	?	-6%	21µM*	-3%
CCOC(=O)C1(Cc2cccc(OC)c2)CCN(Cc2cccc3cnccc23)CC1	i	?	i	-19%	18µM*	-9%
CC(Sc1nc2ccccc2c(=O)n1C)C(=O)Nc1ccc2c(c1)OCCO2 (configuration not stated)	i	4.1µM*	?	-4%	8.2µM*	?
COc1ccc([N+](=O)[O-])cc1NCC(=O)Nc1cc(S(=O)(=O)N2CCCCC2)ccc1C	?	23µM*	i	5%	15µM*	-10%
COc1ccc(S(=O)(=O)N(CC(=O)N2CCN(C)CC2)c2ccc(C)cc2)cc1OC	?	-5%	i	2%	10%	0%
COc1ccc(CNC(=O)CCC(=O)N2CC3CCCN3c3ccccc32)cc1 (configuration not stated)	i	21µM*	i	.	12µM*	.
c1ccc(Cn2nnnc2C(c2cccs2)N2CCSCC2)cc1 (configuration not stated)	?	-9%	i	0%	-9%	0%
Cc1cccnc1C(NC(=O)C1CCN(CCOc2ccc(Cl)cc2Cl)CC1)c1ccc(Cl)cc1 (configuration not stated)	?	7.3µM*	?	8%	12µM*	0%
Cc1ccc(-c2ccc(CCC(=O)O)n2Cc2ccco2)cc1	i	-7%	i	-1%	-27%	-10%
Cc1ccc(-n2ncc3c(NC4CCCCC4)ncnc32)cc1C	i	?	i	.	?	.
CC(C)(C)NC(=O)NC(=O)COC(=O)COc1ccc(Cl)cc1Cl	i	?	i	12%	18µM*	19%
Cc1ncnc2nc[nH]c12	10µM*	1.8µM*	3.3µM*	.	1.8µM*	.
Cc1ccc(CNC(=O)C2CC(c3ccc([N+](=O)[O-])cc3)=NO2)cc1 (configuration not stated)	i	2%	i	-10%	3%	2%
CC(C)CCN1C(=O)c2ccccc2C1c1nnnn1-c1ccc2c(c1)OCCO2 (configuration not stated)	?	16µM*	i	16%	23µM*	8%
Cc1cccc(-c2nc(S(=O)(=O)c3ccc(Cl)cc3)c(N3CCCCCC3)o2)c1	i	?	i	.	?	.
O=C(O)C(C(O)c1ccccc1)[n+]1ccccc1 (configuration not stated)	i	-17%	i	9%	-5%	14%
Cc1ccc(NC(=O)COC(=O)c2nn(-c3ccc(Cl)cc3)cc2O)cc1	i	?	i	?	-22%	?
COc1ccc(Cl)cc1NC(=O)CN(C)Cc1cccs1	i	?	i	-3%	?	-8%
CSc1cccc(NC(=O)Cn2c3ncccc3c(=O)n2-c2ccc(C)cc2)c1	i	16µM*	i	.	?	.
C[C@H](CO)N1C[C@H](C)[C@@H](CN(C)C(=O)Nc2ccc(C(F)(F)F)cc2)Oc2c(NC(=O)Nc3ccc(C(F)(F)F)cc3)cccc2C1=O	?	7.3µM*	16µM*	?	9.2µM*	?
CC(C)N1CC(C(=O)Nc2ccc(Cl)cc2Cl)CC1=O (configuration not stated)	i	9%	i	0%	-19%	1%
SMILES	KB-V1 cytotox	TDP1 cell noCPT	KB-3-1 cytotox	HT1080 IDH1KD tx	DT40 TDP1 CPT	HT1080-NT tox
CC(C)Cn1c(N)c(C(=O)COC(=O)[C@H](C)NC(=O)c2ccccc2Cl)c(=O)n(C)c1=O	i	-29%	i	-1%	?	-8%
S=C(NCCCc1cnc[nH]1)NCCCN(Cc1ccc(Cl)cc1)c1cc(-c2ccccc2)ccn1	i	?	i	.	?	.
CC(=O)OCC(=O)N1N=C(c2ccc3ccccc3c2)CC1c1ccccc1 (configuration not stated)	?	-10%	i	5%	19%	15%
O=[N+]([O-])c1c(NCCCO)cc(Sc2ccc(Cl)cc2)c2nonc12	i	1.5µM*	?	-2%	1.3µM*	2%
COC(=O)c1ccccc1NC(=O)Cn1c(=O)cc(C)c2c(C)nn(C)c21	i	?	i	.	-27%	.
C=CCN1C(=O)C(CC(=O)Nc2ccc(OCC)cc2)N(Cc2ccccn2)C1=S (configuration not stated)	i	?	i	-7%	-7%	16%
CC(C)C(=O)Nc1cc(C(F)(F)F)ccc1N1CCOCC1	i	-21%	i	1%[9.24 µM]	-25%	-3%
Cc1nc2ccccc2c2oc(C(=O)NCCN3CCCCC3C)cc12 (configuration not stated)	i	16µM*	?	-9%	?	0%
CC1(C(=O)Nc2cccc3c2CCCC3)CCN1C(=O)c1cccc(F)c1 (configuration not stated)	i	?	i	-13%	-23%	-2%
COc1ccc(NC(=O)c2nc(S(C)(=O)=O)ncc2N(Cc2ccc(C)cc2)Cc2ccco2)cc1Cl	i	18µM*	i	.	?	.
COC(=O)C1=C(C)N(Cc2ccccc2)C(=NCc2cc(OC)c(OC)c(OC)c2)N[C@H]1c1ccc(Br)cc1	i	18µM*	i	?	13µM*	-21%
Cc1nn2c(NCCCN(C)C)c3c(nc2c1-c1ccccc1)CCC3	i	29µM*	i	8%	?	3%
CC1=Nc2cc(C(=O)NCCc3ccccc3)ccc2Sc2c(C)ccc(C)c21	0.41µM*	.	0.65µM*	.	.	.
CCOc1ccc(CCNC(=O)c2cc3c(C)nccc3[nH]c2=O)cc1OCC	?	13µM*	i	?	12µM*	-3%
COc1ccccc1-n1c(/C=C/c2c(C)n(C)c3ccccc23)nc2ccccc2c1=O	.	3.7µM*	.	.	?	.
Cc1cc(O)c(-c2cc(C(=O)NCCc3ccc(S(N)(=O)=O)cc3)[nH]n2)cc1C	i	?	?	-5%	-3%	?
